Measurements as given in the supplement of paper PMC13380429.

Experiments:
[1] = test system: Vero E6 infected with SARS-CoV-2; assay: morphology score (similarity to uninfected cells); higher = more like uninfected cells; conditions: 24 h
[2] = test system: Vero E6 infected with SARS-CoV-2; assay: SARS-CoV-2 infection rate relative to infected DMSO; higher = more infection, active = 60 or less; conditions: 24 h

SMILES	morphology score [1]	SARS-CoV-2 infection rate [2]
CC(=O)[C@H]1CC[C@H]2[C@@H]3CC=C4C[C@@H](OC(=O)CCC(=O)O)CC[C@]4(C)[C@H]3CC[C@]12C [pregnenolone-succinate] (10 µM)	-0.0431	104% (inactive)
C=Cc1cc(O)cc2nc(-c3ccc(O)c(F)c3)oc12 [prinaberel] (10 µM)	0.143	96.5% (inactive)
Cc1[nH]cnc1-c1ccc(Cl)cc1 [lofemizole] (10 µM)	-0.0942	102% (inactive)
CC(C)c1cccc2c(-c3ccccc3)cc(-c3ccc(-c4ccc(C(=O)O)cc4)[nH]3)nc12 (10 µM)	0.104	87.5% (inactive)
C#CCN(C)[C@H](C)Cc1ccccc1 [selegiline] (10 µM)	0.0406	105% (inactive)
NC(=O)c1ncn([C@@H]2O[C@H](CO)[C@@H](O)[C@H]2O)c1O [mizoribine] (10 µM)	0.0626	112% (inactive)
C[C@H](CCC(=O)O)[C@H]1CC[C@H]2[C@@H]3C(=O)C[C@@H]4CC(=O)CC[C@]4(C)[C@H]3CC(=O)[C@]12C [dehydrocholate-acid] (10 µM)	0.231	94.8% (inactive)
C[N+]1(CCCCC[N+]2(C)CCCC2)CCCC1 [pentolinium] (10 µM)	-0.0223	102% (inactive)
C=C1/C(=C\C=C2/CCC[C@]3(C)[C@@H]([C@H](C)OCCC(C)(C)O)CC[C@@H]23)C[C@@H](O)C[C@@H]1O [maxacalcitol] (10 µM)	-0.0664	122% (inactive)
